Measurements: PubChem BioAssay AID827 (SRMLSC, 2007)
Out of some 140,000 compounds screened, about 1,700 (1.2%) were called active. Shown is part of a subset that was picked to be rich in actives. A number with no mark means an inactive call.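 How the source made its calls: active means viability at or below a set limit, 4 SD under the median of all tested compounds (cut at about 3.7% in these data); inactive means the rest.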

Test: viability loss in PTEN-deleted colon tumor cells – cell-based, HCT116, CellTiter-Glo, primary screen (AID 827);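 further: PTEN knockout HCT116 line with beta catenin targeted HCT116 as companion control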
Conditions: HCT116 PTEN-null viability, 60 h, at 10 µM, active compounds read low

SMILES	viability
CCOC(=O)c1c(C)[nH]c2c1-c1ccccc1C(=O)C2=O	1.66% (active)
COc1ccc(NS(=O)(=O)c2ccc(NC(=S)NC(=O)/C=C/c3ccc(C)cc3)cc2)nn1	94.4%
CC(C)n1c(C(O)c2ccccc2)nc2ccccc21 (stereo not given)	101%
O=C(CN1CCN(S(=O)(=O)c2ccc(Br)cc2)CC1)Nc1ccccc1C(=O)c1ccccc1	64.5%
Cc1cc(C(=O)COC(=O)CNC(=O)c2ccc(F)cc2)c(C)n1Cc1ccco1	96.4%
CCC(C)NCCOCCOc1ccc(Br)cc1C (stereo not given)	71%
O=C(c1cncc(Br)c1)N1CCN(c2ccc([N+](=O)[O-])cc2)CC1	83.7%
C=CCOc1ccc(/C=N/NC(=O)C(C)Sc2ccccn2)cc1OCC (stereo not given)	103%
CC(CNc1ccc([N+](=O)[O-])c2cccnc12)Nc1c([N+](=O)[O-])cc(C(F)(F)F)cc1[N+](=O)[O-] (stereo not given)	62.8%
CCOC(=O)C1=C(c2ccc(OC)cc2)C(=O)c2ccccc2C1=O	1.48% (active)
Cc1cccc(NC(=O)CSc2nc3[nH]ncc3c(=O)[nH]2)c1	90.2%
COc1ccccc1CNC(=O)CN1CCC(n2cnc3cc(F)ccc32)CC1	101%
COc1ccccc1N1CCN(C(=O)CN(Cc2ccc(Cl)cc2)S(C)(=O)=O)CC1	68.5%
O=C(NNC1=NCCC1)c1cccc(S(=O)(=O)N2CCCCC2)c1	96.7%
CC(=O)c1c(C)[nH]c(C(=O)OCC(=O)Nc2sc3c(c2C#N)CCCC3)c1C	66.9%
Cc1ccc(-n2[nH]c(C)c(/C=N/NC(=O)c3cccc([N+](=O)[O-])c3)c2=O)cc1C	2.5% (active)
COc1cc(NS(=O)(=O)c2ccccc2)ccc1-n1nc(C)cc1C	94.5%
O=C(Nc1cccc2ccccc12)c1onc2c1CCCC2	0.29% (active)
O=C(NCCc1ccccc1)C1CCC(Cn2c(=O)c3ccccc3n(Cc3cccnc3)c2=O)CC1 (stereo not given)	63.7%
CCN(CC)S(=O)(=O)c1ccc(C)c(NC(=O)COc2ccc(Br)cc2Cl)c1	84.6%
CCOC(=O)CN(Cc1ccc(OC)c(OC)c1)S(=O)(=O)c1ccc(OC)cc1	96.9%
O=C(CCCN1C(=O)/C(=C/c2ccco2)SC1=S)Nc1ccccc1	24%
Cc1ccc(C)c(NC(=S)NCC(c2cccnc2)N2CCOCC2)c1 (stereo not given)	92.3%
CNc1nc(Nc2ccc(C)c(Cl)c2)nc(N)c1[N+](=O)[O-]	2.94% (active)
O=C1/C(=C\c2ccccc2Cl)SC(=S)N1CCC(=O)N1CCCc2ccccc21	2.6% (active)

SMILES	viability
CCCc1cc(-c2nc(-c3ccc(C)cc3)cs2)ccn1	26.2%
O=C(Cc1ccccc1)NNS(=O)(=O)c1ccc([N+](=O)[O-])cc1	101%
COc1ccc2nc(Nc3nc4ccc(NC(C)=O)cc4s3)sc2c1	1.64% (active)
O=C(Nc1ccccc1)/C(=C/c1ccc([N+](=O)[O-])cc1)NC(=O)c1ccccc1	95.2%
Cc1ccc(S(=O)(=O)N2CCN(CC(=O)N/N=C/c3cc([N+](=O)[O-])ccc3Cl)CC2)cc1	74.4%
Oc1c(CN2CCN(c3ccc(F)cc3)CC2)cc(Cl)c2cccnc12	4.32%
N=C(N)SCc1cccc2ccccc12	87.8%
CCc1nnc(NC(=O)[C@@H](NC(=O)c2cccc(C)c2)C(C)C)s1	80.8%
Cc1noc(C)c1COC(=O)c1cc2ccccc2cc1O	86.5%
N=C1C(=O)OCC1c1ccccc1NC(=O)CN1CCCCC1 (stereo not given)	83.9%
COc1cc(NC(=O)Nc2ccc(C)cc2)cc([N+](=O)[O-])c1	79.8%
Cc1ccc(C)c2[nH]c(=O)c(CCNC(=O)c3cccs3)cc12	85.5%
CCOC(=O)/C(N=Nc1cc(C(=O)O)cc(C(=O)O)c1)=C(\O)CCl	101%
O=C(/C=C/c1ccccc1[N+](=O)[O-])NCC1CCCO1 (stereo not given)	102%
CC(C)=C(NC(=O)c1ccccc1)C(=O)N/N=C(\C)c1ccccc1O	88.4%
Fc1ccccc1/C=C1\CCCC2=C1Nc1ncnn1C2c1ccccc1F (stereo not given)	2.48% (active)
COC(=O)N/N=C/c1ccc(-c2ccc(Cl)c(Cl)c2)o1	68.4%
Cc1cc(C(=O)N/N=C/c2cc([N+](=O)[O-])cc(C)c2O)n[nH]1	83%
O=C(Nc1ccc2c(c1)OCCO2)c1ccncc1	94.3%
Cc1ccc(OCc2nnc(SC3CCc4ccccc4C3=O)n2C)cc1 (stereo not given)	85.3%
O=C1OC(c2ccc(Cl)cc2)=N/C1=C\c1cccnc1	90.6%
Cc1cc(C)cc(NC(=S)NCc2ccc(F)cc2)c1	78.2%
Cc1nc(CC(=O)NNS(=O)(=O)c2ccc(F)c(Cl)c2)cs1	95.8%
CC1=CC(C)(C)Nc2ccc(OC(=O)CN3C(=O)C4CCCCC4C3=O)cc21 (stereo not given)	0.76% (active)
N#C/C(C(=O)N1CCOCC1)=C1/SC(Cc2ccc(F)cc2)C(=O)N1c1ccccc1 (stereo not given)	89.2%
